# Assay results reported in PubChem BioAssay (EPA / NIEHS).
# Where “and” joins values, the source holds several entries; their conditions need not be identical. Equal entries are not always repeated. Inconclusive results are not listed. Some structures have more than one record in an assay (separate samples or runs), and their calls can disagree. Calls of active or inactive are those of the source. Rule for the calls, unless noted: active = hit-call score of the fitted dose curve at least 0.9, where 1 is the maximum; inconclusive = response in the unintended direction; inactive = score below 0.9.
# What was measured:
# [1] = read-out: solute carrier (SLC22A6), SLC22A6 (gene 9356); assay: LTEA_HepaRG_SLC22A6: Life Technologies and Expression Analysis (LTEA) Assay for solute carrier (SLC22A6) using HepaRG (AID 2283653; active = hit-call score of the fitted dose curve at least 0.9, where 1 is the maximum; inactive = score below 0.9); settings: mRNA level, 48 h; actives raise or lower the signal
# Method in brief: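 Differentiated human HepaRG cells were exposed for 48 h in serum-free induction medium to eight concentrations (top 100 uM, half-log steps, 0.5% DMSO), in duplicate. SLC22A6 mRNA was quantified by qRT-PCR, normalised to ACTB, GAPDH and POLR2A, and fitted bidirectionally against DMSO.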
# [2] = Tanguay_ZF_120hpf_SWIM_legacy: (Legacy) Oregon State University Tanguay Lab 120 Hour Post-fertilization zebrafish Assay for Swim Bladder Malformation (AID 2283654);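 note: swim bladder malformation in each larva scored yes or no under brightfield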
# Method in brief: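 Tropical 5D embryos dechorionated at 4 hpf; 1 embryo/well from 6 hpf; static, sealed, dark exposure at 28C until 120 hpf; final DMSO 0.64%; 5uM trimethyltin chloride positive control; swim bladder defect recorded yes/no; dead embryos not scored.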
# [3] = Tanguay_ZF_120hpf_TRUN_legacy: (Legacy) Oregon State University Tanguay Lab 120 Hour Post-fertilization zebrafish Assay for Truncated Body (AID 2283655)
# Method in brief: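 Tropical 5D wild-type embryos, dechorionated with pronase at 4 hpf, were placed singly in wells at 6 hpf and statically exposed at 28C until 120 hpf, final DMSO 0.64%. Truncated body was scored present/absent by brightfield microscopy.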
# [4] = Tanguay_ZF_120hpf_NC_legacy: (Legacy) Oregon State University Tanguay Lab 120 Hour Post-fertilization zebrafish Assay for Notochord and Tail Malformation (AID 2283656)
# Method in brief: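 Binary notochord-distortion calls, made by brightfield inspection, form the read-out; activity is fitted in the positive direction against DMSO. Exposure ran statically from 6 to 120 hpf at 28C with 0.64% DMSO.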
# [5] = read-out: solute carrier (SLC10A1), SLC10A1 (gene 6554); assay: LTEA_HepaRG_SLC10A1: Life Technologies and Expression Analysis (LTEA) Assay for solute carrier (SLC10A1) using HepaRG (AID 2283657; active = hit-call score of the fitted dose curve at least 0.9, where 1 is the maximum; inactive = score below 0.9); settings: mRNA level, 48 h; actives raise or lower the signal
# Method in brief: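 HepaRG, 48 h exposure, 8-pt half-log curve from 100 uM in 0.5% DMSO, duplicates. Read-out: TaqMan qRT-PCR of SLC10A1 mRNA, normalized to three housekeeping genes. Gain/loss fit vs DMSO baseline.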
# [6] = read-out: matrix metalloproteinase-1 (MMP1), MMP1 (gene 4312); assay: LTEA_HepaRG_MMP1: Life Technologies and Expression Analysis (LTEA) Assay for matrix metalloproteinase-1 (MMP1) using HepaRG (AID 2283658; active = hit-call score of the fitted dose curve at least 0.9, where 1 is the maximum; inactive = score below 0.9); settings: mRNA level, 48 h; actives raise or lower the signal
# Method in brief: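 Differentiated HepaRG cells, plated 48 h then switched to serum-free induction medium, were exposed in duplicate for 48 h to eight half-log concentrations up to 100 uM in 0.5% DMSO; MMP1 mRNA measured by qRT-PCR, normalized to ACTB, GAPDH, POLR2A.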
# [7] = read-out: xenobiotic metabolism (CYP1A1), CYP1A1 (gene 1543); assay: CLD_CYP1A1_6hr: CellzDirect (CLD) Gene Expression Assay for xenobiotic metabolism (CYP1A1) at 6 hours (AID 2283661);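 for AC50: potency for transcript induction above DMSO vehicle baseline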
# Method in brief: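 Read-out 6 h post-dose: qNPA chemiluminescent quantitation of transcript induction against 0.2% DMSO. Cells were cultured primary human hepatocytes from two separate donor preparations; phase-contrast morphology annotated apparent cytotoxicity.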
# [8] = read-out: ABC Transporter (ABCB1), ABCB1 (gene 5243); assay: CLD_ABCB1_6hr: CellzDirect (CLD) Gene Expression Assay for ABC Transporter (ABCB1) at 6 hours (AID 2283659);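 note: hits raise ABCB1 transcript above the DMSO vehicle baseline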
# Method in brief: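 ABCB1 transcript measured by quantitative nuclease protection assay, chemiluminescent read-out, 6 h after dosing human hepatocyte cultures (0.2% DMSO vehicle, daily redosing). Activity fitted as increase over DMSO baseline; cytotoxicity flagged by phase-contrast morphology.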
# [9] = system: Thyroperoxidase (TPO), gene 54314; assay: CCTE_Simmons_AUR_rTPO: CCTE's Amplex UltraRed Assay for Thyroperoxidase (TPO) Inhibition, Simmons Lab (AID 2283662);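 for AC50: potency for loss of signal meaning inhibition of peroxidase activity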
# Method in brief: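 Cell-free peroxidase activity assay using rat thyroid gland microsomes with excess H2O2 (300 uM) and 25 uM Amplex UltraRed. Compounds tested from 5 nM to 87.5 uM; fluorescence measured after 30 min at 37C, analysed relative to DMSO baseline.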
# [10] = read-out: xenobiotic metabolism (CYP1A2), CYP1A2 (gene 1544); assay: CLD_CYP1A2_6hr: CellzDirect (CLD) Gene Expression Assay for xenobiotic metabolism (CYP1A2) at 6 hours (AID 2283663);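 for AC50: potency is for induction meaning a rise in mRNA above DMSO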
# Method in brief: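 mRNA levels quantified by quantitative nuclease protection assay with chemiluminescence, 6 h after dosing human primary hepatocyte cultures (two donors) across several concentrations, vehicle 0.2% DMSO. Induction fitted upward versus DMSO; phase-contrast cytotoxicity annotated.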
smiles,measurement,setting,value
C=CC1(C)OC(=O)N(c2cc(Cl)cc(Cl)c2)C1=O (stereo not drawn),outcome,[1],inactive
same,outcome,[2],inactive
same,outcome,[3],inactive
same,outcome,[4],inactive
same,AC50,[5],77.2 µM (active)
same,outcome,[6],inactive
same,AC50,[7],1.47 µM (active)
CCCCNC(=O)n1c(NC(=O)OC)nc2ccccc21,outcome,[2],inactive
same,outcome,[3],inactive
same,outcome,[4],inactive
same,outcome,[8],inactive
same,AC50,[7],3.66 µM (active)
same,outcome,[9],inactive
same,outcome,[10],inactive
C=CCC1=C(C)[C@@H](OC(=O)[C@@H]2[C@@H](C=C(C)C)C2(C)C)CC1=O,outcome,[2],inactive
same,outcome,[4],inactive
same,outcome,[8],inactive
same,outcome,[7],inactive
same,AC50,[9],54 µM (active)
COc1ccc(C(c2ccc(OC)cc2)C(Cl)(Cl)Cl)cc1,outcome,[2],inactive
same,outcome,[3],inactive
same,outcome,[8],inactive
same,AC50,[7],15.8 µM (active)
Fc1ccc(Oc2ccnc3cc(Cl)cc(Cl)c23)cc1,outcome,[2],inactive
same,outcome,[3],inactive
same,outcome,[4],inactive
same,AC50,[7],3.13 µM (active)
COc1nc(C)nc(NC(=O)NS(=O)(=O)c2ccccc2Cl)n1,outcome,[8],inactive
same,AC50,[7],0.00131 µM (active)
same,outcome,[7],inactive
CN(C)C(=S)SSC(=S)N(C)C,outcome,[3],inactive
same,outcome,[4],inactive
same,outcome,[8],inactive
same,outcome,[9],inactive
CC(Oc1ccc(Cl)cc1Cl)C(=O)O (stereo not drawn),outcome,[2],inactive
same,outcome,[4],inactive
same,outcome,[7],inactive
O=C(Nc1ccccc1)Nc1ccnc(Cl)c1,outcome,[2],inactive
same,outcome,[4],inactive
same,AC50,[7],12.3 µM (active)
same,AC50,[9],27.6 µM (active)
CC1=C(C(=O)Nc2ccccc2)SCCO1,outcome,[3],inactive
same,outcome,[4],inactive
same,AC50,[7],11.1 µM (active)
same,AC50,[9],5.33 µM (active)
COc1nc(C)nc(NC(=O)NS(=O)(=O)c2ccccc2CCC(F)(F)F)n1,outcome,[8],inactive
same,AC50,[7],1.9 µM (active) and 287 nM (active)
same,outcome,[7],inactive
CCNc1nc(Cl)nc(NCC)n1,outcome,[2],inactive
same,outcome,[3],inactive
same,AC50,[7],4.72 µM (active)
CC1COC(Cn2cncn2)(c2ccc(Oc3ccc(Cl)cc3)cc2Cl)O1 (stereo not drawn),outcome,[2],inactive
same,outcome,[4],inactive
same,outcome,[8],inactive
same,outcome,[7],inactive
same,outcome,[9],inactive
CC(C)C1(C)N=C(c2nc3ccccc3cc2C(=O)O)NC1=O (stereo not drawn),outcome,[2],inactive
same,outcome,[3],inactive
same,outcome,[4],inactive
same,outcome,[7],inactive
O=C(O)COc1nc(Cl)c(Cl)cc1Cl,outcome,[2],inactive
same,outcome,[3],inactive
same,outcome,[8],inactive
O=C(O)c1nc(Cl)ccc1Cl,outcome,[2],inactive
same,outcome,[3],inactive
same,outcome,[4],inactive
same,AC50,[7],4.04 µM (active)
same,outcome,[7],inactive
same,outcome,[9],inactive
N#CC(CCc1ccc(Cl)cc1)(Cn1cncn1)c1ccccc1 (stereo not drawn),outcome,[2],inactive
same,outcome,[4],inactive
same,outcome,[8],inactive
same,AC50,[7],1.89 µM (active)
same,AC50,[10],1.89 µM (active)
CNC(=S)S,outcome,[3],inactive
same,outcome,[4],inactive
same,outcome,[7],inactive
same,AC50,[9],22 µM (active) and 23 µM (active)
COC(=O)C=C(C)OP(=O)(OC)OC,outcome,[2],inactive
same,outcome,[3],inactive
same,outcome,[7],inactive
same,AC50,[9],14 µM (active)
CCc1nn(C)c(C(=O)NCc2ccc(C(C)(C)C)cc2)c1Cl,outcome,[2],inactive
same,outcome,[3],inactive
same,outcome,[4],inactive
same,AC50,[7],6.51 µM (active)
Cc1cc(Cl)ccc1OCC(=O)O,outcome,[2],inactive
same,outcome,[3],inactive
same,outcome,[8],inactive
same,outcome,[7],inactive
CS/C(C)=N/OC(=O)N(C)SN(C)C(=O)O/N=C(\C)SC,outcome,[2],inactive
same,outcome,[3],inactive
same,AC50,[4],25 µM (active)
same,outcome,[7],inactive
CC(C)Oc1cc(-n2nc(C(C)(C)C)oc2=O)c(Cl)cc1Cl,outcome,[2],inactive
same,outcome,[3],inactive
same,outcome,[4],inactive
same,AC50,[7],1.57 µM (active)
CCOP(=S)(OCC)SCn1c(=O)oc2cc(Cl)ccc21,outcome,[2],inactive
same,outcome,[3],inactive
same,outcome,[8],inactive
same,AC50,[7],0.36 µM (active)
same,AC50,[9],2.18 µM (active)
C#CCOS(=O)OC1CCCCC1Oc1ccc(C(C)(C)C)cc1 (stereo not drawn),outcome,[2],inactive
same,outcome,[4],inactive
same,AC50,[7],3.67 µM (active)
CCON=C(CC)C1=C(O)CC(c2c(C)cc(C)cc2C)CC1=O (stereo not drawn),outcome,[2],inactive
same,outcome,[3],inactive
same,outcome,[4],inactive
same,outcome,[7],inactive
CCCCC(CC)COC(=O)c1ccccc1C(=O)OCC(CC)CCCC (stereo not drawn),outcome,[2],inactive
same,outcome,[3],inactive
same,outcome,[4],inactive
same,outcome,[7],inactive
CON(C)C(=O)Nc1ccc(Cl)c(Cl)c1,outcome,[2],inactive
same,outcome,[3],inactive
same,outcome,[4],inactive
same,AC50,[7],0.762 µM (active)
same,AC50,[9],35 µM (active)
COP(N)(=O)SC (stereo not drawn),outcome,[2],inactive
same,outcome,[3],inactive
same,outcome,[7],inactive
same,AC50,[9],30.6 µM (active)
